# Assay results taken from PubChem BioAssay (NCI).
# About 79,000 compounds went through this panel and 15% of them were active in at least one assay; those are over-represented in the sample as a whole. Activity calls are given as the source filed them. Cut-off read from the data, not from the text of the source: active = growth inhibition above about 70%; inactive = the rest.
# Test: NCI Yeast Anticancer Drug Screen. Data for the wt1 strain (AID 149);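 note: 0% = growth of vehicle-treated wt1 cultures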
# Conditions: S. cerevisiae wt1 strain (SPY 50644) growth inhibition; at 11.0 µM; stronger effect = higher value
# Procedure, shortened: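 Yeast wt1 strain exposed to compounds; growth inhibition measured relative to vehicle-treated controls.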
row,SMILES,growth inhibition
1,COc1ccc2nc3cccc([N+](=O)[O-])c3c(NCCNCCN(C)C)c2c1,-2% (inactive)
2,Cc1cccc(/C=N/NC(=S)NC2CCCCC2)n1,-4% (inactive)
3,COC(=O)C(=O)c1c(-c2ccc(Cl)c(Cl)c2)[nH]c2[nH]n(-c3ccccc3)c(=O)c2c1=O,24% (inactive)
4,c1ccc([P+](CCN2Cc3ccccc3C2)(c2ccccc2)c2ccccc2)cc1,26% (inactive)
5,Cc1cc(C)c2[s+]snc2c1,1% (inactive)
6,CC(C)(Br)C(=O)/C=C/c1ccccc1,9% (inactive)
7,Cc1ccc(S(=O)(=O)NC(=O)C2C(=O)CC3(CCCCC3)CC2=O)cc1,-20% (inactive)
8,NC(=S)N1N=C2c3ccccc3CC[C@H]2[C@@H]1c1ccc(Cl)cc1,31% (inactive)
9,O=[N+]([O-])/C=C/c1cc2ccc3ccccc3c2[nH]1,41% (inactive)
10,O=C1C(=C2CCCC2)CCC1CN1CCCCC1 (stereo unspecified),27% (inactive)
11,OC(CC(O)(C(F)(F)F)C(F)(F)F)c1ccc(C(O)CC(O)(C(F)(F)F)C(F)(F)F)cc1 (stereo unspecified),94% (active)
12,COc1cc2c(cc1OC)[C@@H](Nc1ccc(C#N)cc1)C1COC(=O)[C@@H]1C2c1cc(OC)c(O)c(OC)c1 (stereo partly specified),-9% (inactive)
13,O=c1cccccc1[O-].O=c1cccccc1[O-].O=c1cccccc1[O-].[Eu+3],14% (inactive)
14,O=C1c2ccccc2C(=O)c2sc(Nc3ccccc3Cl)nc21,58% (inactive)
15,NC(CCCCCCCCCCCCC(N)C(=O)c1ccccc1)C(=O)c1ccccc1 (stereo unspecified),75% (active)
16,CC1=C(C)C(=O)C2=C(OCCO2)C1=O,-5% (inactive)
17,c1ccc(-c2cc(C3CO3)c3ccccc3n2)cc1 (stereo unspecified),-5% (inactive)
18,S=C1C(=Nc2ccccc2)N(c2ccccc2)/C(=N\c2ccccn2)N1c1ccccc1,21% (inactive)

row,SMILES,growth inhibition
1,CCC(OC(C)=O)C1CC(C(C)C)CCC1C (stereo unspecified),-2% (inactive)
2,CC(C)=CCc1c2c(c(O)c3c(=O)c(-c4ccc(O)c(O)c4)coc13)C=CC(C)(C)O2,79% (active)
3,O=C(NC(N1CCN(c2cc3c(cc2F)c(=O)c(C(=O)O)cn3C2CC2)CC1)(C(F)(F)F)C(F)(F)F)c1ccccc1,-1% (inactive)
4,Fc1cc(F)c(F)c(S)c1F,-39% (inactive)
5,COc1ccc2cc3c4cc5c(cc4cc[n+]3cc2c1OC)OCO5,50% (inactive)
6,CCCCCCCCNCCCCCCCC,29% (inactive)
7,Nc1cc(Cl)ccc1Nc1ccccc1,-25% (inactive)
8,O=C(/C(=C/c1ccc(O)cc1)c1ccccc1)c1ccccc1,35% (inactive)
9,O=Cc1ccccc1C=O,-17% (inactive)
10,C1=CCN([B-](c2ccccc2)[C+]2CCCCC2)C=C1,1% (inactive)
11,CC/C(=C(\c1ccccc1)c1ccc(OCC[N+](C)(C)C)cc1)c1ccccc1,98% (active)
12,O=S(=O)(c1cccc(C(F)(F)F)c1)N1c2ccccc2-n2cccc2C1c1cccnc1 (stereo unspecified),55% (inactive)
13,Nc1ccc2c(c1)C(=O)c1c(F)cccc1-2,-6% (inactive)
14,CN(C)/C(=N/C(=S)Nc1ccccc1)SCc1ccccc1,0% (inactive)
15,CCN(CC)C(=S)N/N=C(\C)c1ccccc1O,28% (inactive)
16,CC(C)OC(=O)NNc1cc(Cl)ccc1Cl,29% (inactive)
17,CC(C)CCC[C@@H](C)[C@H]1CC[C@H]2[C@@H]3CC[C@H]4C[C@H](N)CC[C@]4(C)[C@H]3CC[C@]12C,-3% (inactive)
18,O=C1c2ccccc2-c2ccc(N=Cc3ccccc3)cc21,14% (inactive)
